This is a sample that favours compounds with a hit; in the whole collection about 2.4% have one here.
D2 PAM-1: positively modulates the human D2 dopamine receptor allosterically; P14416; actives 0.34% (n = 340,000); HEK293 T-REx D2, calcium flux, EC20 dopamine potentiation; potentiation, % at 10 µM;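 active means potentiation over 3 SD above the plate norm, cut at about 30% in these data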
Target sequence (P14416 whole entry, looked up): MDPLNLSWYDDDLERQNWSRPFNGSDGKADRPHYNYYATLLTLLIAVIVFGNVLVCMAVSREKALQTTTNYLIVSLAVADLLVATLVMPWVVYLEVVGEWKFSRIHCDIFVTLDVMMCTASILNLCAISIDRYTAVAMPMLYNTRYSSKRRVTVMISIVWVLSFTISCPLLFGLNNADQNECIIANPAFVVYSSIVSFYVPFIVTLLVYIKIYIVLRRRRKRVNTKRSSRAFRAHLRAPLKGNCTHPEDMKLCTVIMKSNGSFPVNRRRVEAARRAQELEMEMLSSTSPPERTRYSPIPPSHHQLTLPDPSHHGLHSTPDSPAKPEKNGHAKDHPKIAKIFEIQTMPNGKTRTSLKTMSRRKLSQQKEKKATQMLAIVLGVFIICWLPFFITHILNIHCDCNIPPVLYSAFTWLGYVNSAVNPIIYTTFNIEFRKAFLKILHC
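Potentiation of an EC20 dopamine calcium response is measured in a force-coupled, tetracycline-inducible Hek293 Trex D2 line. Compound-only kinetic reads over 180 s flag agonists before dopamine addition.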
D2 antag: D2 dopamine receptor (human) antagonism; HEK293 TREx D2 cells, calcium flux, dopamine EC80; actives 2% (n = 340,000); inhibition, % at 10 µM; P14416; AID 485344; in the data active means inhibition above about 30%; inactive means below that, where a call was filed
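Overnight-induced (tetracycline, 30 C) HEK293 T-REx cells carrying force-coupled D2 receive a no-wash calcium dye, then compound, then EC80 dopamine at 180 s; signals are read kinetically throughout.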
D2 PAM-2: positive allosteric modulators of human D2 dopamine receptor | DiscoveRx D2 beta-arrestin cells, luminescence, 90 min; 100% = 57 uM dopamine signal | actives 0.23% (n = 360,000) | potentiation, % (concentration not given with the values) | P14416 | AID 624464; in the data active means potentiation above about 50%; inconclusive means mostly about 30% to 49%
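D2 cells co-treated with compound plus 50 nM dopamine (EC20) for 90 min at 37 deg C to detect potentiation. Beta-arrestin recruitment was read as enzyme-fragment luminescence after 1 h at ambient temperature. Full response was set by 57 uM dopamine.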
D2 ag-1: D2 dopamine receptor (human) agonism; P14416; HEK293 T-REx D2 cells, calcium flux agonist mode; activation, % at 2 µM; actives 0.53% (n = 340,000); AID 485358;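 active means activation over 3 SD above normal in the single-dose calcium agonist read, cut at about 30% in these data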
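Agonism scored from kinetic calcium signal (1 read/sec, 180 s) following compound pin transfer, after a 10 s baseline. Cells: HEK293 Trex line expressing inducible D2 receptor coupled to calcium, dye-loaded after overnight culture at 30 C.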
D2 ag-2: human D2 receptor agonism in beta-arrestin assay. actives 0.084% (n = 360,000). P14416. activation, % (concentration not given with the values). DiscoveRx PathHunter D2 beta-arrestin, luminescence, 90 min; 100% = 57 uM dopamine signal; in the data active means activation above about 40%; inconclusive means between about 15% and that limit
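Agonist mode: compounds alone added to overnight-plated D2 PathHunter cells for 90 min at 37 C, with 57 uM final dopamine (EC100) defining full response. Beta-arrestin recruitment detected by chemiluminescent reagent, read after 1 h at ambient temperature.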
D3 arrestin ag: confirmation of human D3 dopamine receptor agonists, beta-arrestin; shares compounds with D2 ag-1; DiscoveRx D3 beta-arrestin cells, luminescence, 90 min; Potency, µM (doses to about 76.9 µM), hits mostly activators; actives 4% (n = 2,300); AID 720506; further: nearly all actives have a fitted effect of over 70% in size
D2 ag-3: activates human D2 dopamine receptor in D3 counterscreen; shares compounds with D2 ag-1; DiscoveRx PathHunter D2 beta-arrestin, luminescence, 90 min; response scale: percent relative to full dopamine signal; Potency, µM (top dose mostly 76.9 µM), usual class: activators; actives 5.9% (n = 2,300); further: nearly all actives have a fitted effect of over 70% in size
Numbers stand for hits; - = inactive; ? = inconclusive; . = not tested or not shown. Unless noted, the call rests on the fitted dose curve; in most records, active means well fitted activation curve with a large enough effect; inconclusive means small, poorly fitted or top-dose-only effect; inactive means flat fitted curve, though single readings scatter.

SMILES	D2 PAM-1	D2 antag	D2 PAM-2	D2 ag-1	D2 ag-2	D3 arrestin ag	D2 ag-3
COc1ccc(CN2CCN(c3ccccn3)CC2)c(OC)c1	-	83	-	84	?	-	?
CCNc1ncnc2[nH]ncc12	.	.	-	.	-	.	.
O=C(/C=C/c1ccccc1Cl)N(c1ccccn1)C1CCCCC1	-	98.8	-	76.9	?	-	?
Cc1ccc(CCNC(=O)CCNS(=O)(=O)c2ccc3c(c2)oc(=O)n3C)cc1	-	.	-	-	-	.	.
CCCS(=O)(=O)N1CCC(C(=O)N2CCC(Cc3ccccc3)CC2)CC1	-	-	-	-	-	.	.
COc1cc(C2CC(=O)Oc3c(C(CCN4CCN(c5ccccc5)CC4)c4ccc(N(C)C)cc4)c(OC)cc(OC)c32)cc(OC)c1OC (stereo not drawn)	-	-	-	-	-	.	.
COc1ccc(/C=C/C(=O)N2CCN(c3ccccn3)CC2)cc1OC	-	-	-	-	-	-	-
COc1ccccc1C(=O)NCC(=O)N/N=C/c1cn[nH]c1-c1ccccc1	-	-	-	66.7	-	-	-
COc1cccc(CNC(=O)C2CCN(Cc3cc4ccccc4n3Cc3ccccc3)CC2)c1OC	-	.	.	-	.	.	.
CC(CCc1ccccc1)NCc1cccc2ccccc12 (stereo not drawn)	-	32	-	57	-	-	-
Cc1sc2nc(CSCC(=O)Nc3ccc(C(F)(F)F)cc3)[nH]c(=O)c2c1C	-	-	-	-	-	-	-
Cc1ccc(NC(=O)c2nc(S(=O)(=O)Cc3ccc(F)cc3)ncc2Cl)cc1C	-	.	.	-	.	.	.
COc1cccc(-n2cc(CNC(=O)C3CCC(=O)N(C4CC4)C3)cn2)c1 (stereo not drawn)	-	-	-	-	-	-	-
Cc1ccc(NC(=O)CS(=O)CC(=O)NC2CCN(Cc3ccccc3)CC2)c(C)c1 (stereo not drawn)	-	-	-	-	-	.	.
COc1ccc(-c2cn(Cc3ccc4c(c3)C(=O)c3ccccc3C4=O)nn2)cc1	-	-	-	-	-	40µM	35µM
Fc1ccc(CN2CCN(c3ncccn3)CC2)cc1	-	84	-	79	47	-	?
CCCSCCCNC(=O)c1ccccc1NC(=O)C1=CSCCO1	-	-	-	-	-	-	-
Cc1ccc(NC(=O)COc2ccccc2C(N)=O)cc1S(=O)(=O)N1CCCCCC1	-	-	-	-	-	.	.
CC1CCN(S(=O)(=O)c2cc(C(=O)NCc3ccc(N(C)C)cc3)n(C)c2)CC1	-	.	.	-	.	.	.
COc1cccc(-c2c(C(=O)N/N=C(\C)c3cccs3)nnn2-c2nonc2N)c1	-	-	-	37	-	-	-
O=C(Cc1cc(=O)[nH][nH]1)N/N=C/c1ccccc1Cl	-	-	-	-	-	.	.
COc1ccc(CN2C(=O)C(C)N(C(=O)c3c(F)cccc3F)c3ccccc32)cc1 (stereo not drawn)	-	-	-	-	-	-	-
CCOC(=O)C1(C(F)(F)F)N=C(C(F)(F)F)Nc2cc(C)c(C)cc21 (stereo not drawn)	-	-	-	-	-	-	-
CC1CC1C(=O)Nc1ccc(S(=O)(=O)N2CCCCC2)cc1 (stereo not drawn)	.	.	-	.	-	-	-
CCC(=O)c1ccc(OCC(=O)NCCCN2CCOCC2)cc1	.	.	-	.	-	.	.
SMILES	D2 PAM-1	D2 antag	D2 PAM-2	D2 ag-1	D2 ag-2	D3 arrestin ag	D2 ag-3
COc1ccc(NC(=O)CSc2ccc3nnc(CCNC(=O)c4ccccc4)n3n2)cc1	-	-	-	-	-	-	-
CCOC(=O)C1CCCN(C2CCN(Cc3nc(Cc4ccccc4)no3)CC2)C1 (stereo not drawn)	-	34	-	-	-	-	-
CN1CCN(Cc2c(C#N)c3ccccc3n2C)CC1	-	-	-	-	-	.	.
COc1ccc(Nc2ncnc3c2cnn3-c2ccc(C)cc2)cc1Cl	-	.	.	-	.	.	.
CC(C)COc1ccc(C(=O)NCC2(N3CCN(C)CC3)CCCCC2)cc1	-	.	.	-	.	.	.
O=C(COc1coc(CN2CCN(c3ccccc3F)CC2)cc1=O)NC1CCCCC1	-	-	-	-	-	-	-
COc1c(C)cc(C(O)c2ncc(-c3ccc(C(F)(F)F)cc3)[nH]2)cc1C (stereo not drawn)	.	.	-	.	-	.	.
CC(=O)c1ccc(S(=O)(=O)NCCC(=O)OCC(=O)NCCc2ccccc2)cc1	-	-	-	-	-	.	.
Cc1ccc(NC(=O)C[n+]2cc(-c3ccccc3)n3c2CCC3)cc1	-	56	-	71	-	-	-
O=C(CC1NCCc2ccccc21)Nc1ccccc1 (stereo not drawn)	-	-	-	-	-	.	.
CN(C)S(=O)(=O)c1cccc(NC(=S)NCCc2ccccn2)c1	-	-	-	-	-	.	.
COc1cc(O)c(C(CCN2CCN(c3ccccc3)CC2)c2ccc3c(c2)OCO3)c(OC)c1 (stereo not drawn)	-	75	-	-	-	-	-
CCCNC(=O)C(Cc1cccc(C#N)c1)NC(=O)c1ccc(C#N)cc1 (stereo not drawn)	-	-	-	-	-	-	-
CCCCCCN(C(=O)CCCCCN1C(=O)NC(c2ccc(-c3ccccc3)cc2)C(C(=O)OCc2ccccc2)=C1C)C(C(=O)NCCCC)C1CCCCC1 (stereo not drawn)	-	-	.	-	.	.	.
Cc1cc(N2CCOCC2)nc(N)n1	-	-	-	41	-	-	-
CSc1nsc(SCC(=O)Nc2ccc(C(C)=O)cc2)n1	-	-	-	-	-	.	.
CCN(CC)CCNC(=O)c1cc(-c2ccc(Br)s2)nc2ccccc12	-	-	-	-	-	.	.
COc1cccc(CN(C)C(=O)c2cccc(S(=O)(=O)N3CCN(Cc4ccccc4)CC3)c2)c1OC	-	-	-	-	-	-	-
COc1ccc(CN2C3CCCC2CC(NC(=O)Nc2cccc(C)c2)C3)cc1 (stereo not drawn)	-	-	-	-	-	.	.
O=C(NCCCn1ccnc1)/C(=C\c1cccnc1)NC(=O)c1ccccc1F	-	-	-	-	-	.	.
CCOC(=O)c1ccccc1NC(=O)N1CCC(N2CCN(Cc3ccccc3)C(=O)C2=O)CC1	-	.	.	-	.	.	.
COc1ccc(OC)c(C(=O)NC(CC(N)=O)c2ccc(N3CCN(c4ccccc4)CC3)c([N+](=O)[O-])c2)c1 (stereo not drawn)	-	-	-	-	-	.	.
CCOC(=O)N1CCN(CC(=O)Nc2c(C(=O)OC)[nH]c3cc(C)ccc23)CC1	-	.	-	.	-	?	-
O=S(=O)(c1ccc(F)cc1)N1CCc2ccccc21	-	36	-	-	-	-	-
Cc1cccc(C)c1OCc1n[nH]c(=S)n1-c1ccccc1	-	-	-	-	-	.	.
CCOC(=O)C1CCN(C(=O)COC(=O)c2ccc([N+](=O)[O-])o2)CC1	-	-	-	-	?	.	.
